# PubChem BioAssay AID527 (NMMLSC, 2006)
# Screen size: about 24,000 compounds; about 65 (0.3%) were called active.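 How the source made its calls: active means share of bacteria positive for the green fluorescent reporter and its mean brightness both inhibited by 50% or more; inactive means the rest, inconclusive results apart.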 Shown is part of a subset that was picked to be rich in actives.
# Assay: S. aureus quorum sensing inhibitors, primary screen, RNAIII-GFP reporter, flow cytometry (AID 527);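 further: 0% = AIP-stimulated control and 100% = unstimulated bacteria without AIP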
# Conditions: S. aureus RN6390 RNAIII-GFP reporter, AIP-induced, flow cytometry 3 h, at 2 µM, stronger effect = higher value
# [1] = measured here: inhibition of GFP MFI
Structure (SMILES),inhibition,inhibition [1] [%]
O=S1(=O)CC(NCc2ccccc2)C(Nc2ccc(Cl)cc2)C1 (stereo not drawn),-7% (inactive),-45.9
COc1ccc(Cl)cc1S(=O)(=O)N1CCN(CC(=O)C(C)(C)C)CC1,-2.8% (inactive),-8.9
CCN(CC)C(=O)CCC(=O)Nc1ccc(C(=O)OC)cc1,0.7% (inactive),0
CCOC(=O)N1CCC(NC(=O)c2ccc3nc(N4CCOCC4)sc3c2)CC1,-5.4% (inactive),-36.9
CC1CC(C)CN(CC(=O)Nc2ccc(S(N)(=O)=O)cc2)C1 (stereo not drawn),-0.3% (inactive),-0.4
N#CCCn1cnc2ccccc21,2.1% (inactive),38.9
COc1cccc(N2C(=O)C3CCCN3C2c2ccc(F)cc2)c1 (stereo not drawn),-4.7% (inactive),-8.4
CSc1cccc(NC(=O)C2CCCN2S(=O)(=O)c2ccc3c(c2)CCC(=O)N3)c1 (stereo not drawn),8.9% (inactive),21
CC(=O)c1cc2c(cc1NC(=O)CN1CCCCCC1)OCO2,-3.5% (inactive),-12.2
COC(=O)CN(c1nc(C)c(Cl)c(OC)n1)S(=O)(=O)c1ccc(C)cc1,-3.6% (inactive),-2.5
COCCCNC(=O)CSc1nc2ccc(N3CCOCC3)cc2c(=O)n1CCc1ccccc1,10.2% (inactive),33.4
CN(C(=O)C1CCOC1)c1nnc(-c2cccnc2)s1 (stereo not drawn),-2.1% (inactive),1.3
COc1ccccc1N1CCN(C(=O)c2cc(-c3ccc(Cl)c(Cl)c3)on2)CC1,0.6% (inactive),12
CCOC(=O)CSc1nnc(NC(=O)c2cccc(S(=O)(=O)N3CCCCC3)c2)s1,-0.3% (inactive),13
CCOc1ccc(C2C(C(=O)NC)=C(C)Nc3nc4ccccc4n32)cc1OC (stereo not drawn),2.9% (inactive),6.8
COc1cccc(N2CCN(C3CC(=O)N(c4ccc(Cl)cc4)C3=O)CC2)c1 (stereo not drawn),-2.7% (inactive),-50.4
c1ccc(-c2cn3cccnc3n2)cc1,-2.7% (inactive),-34.3
Cc1ccc(CNC(=O)C2CCCN(S(C)(=O)=O)C2)cc1 (stereo not drawn),0.6% (inactive),10
COC(=O)c1ccc2c(=O)n(CC3CCCO3)c(=S)[nH]c2c1 (stereo not drawn),-2.1% (inactive),1.7
COCCNC(=S)c1ccc(OC)cc1,-3.4% (inactive),-6.1
CCOC(=O)N1CCN(CC(=O)c2c(C)[nH]c3ccccc23)CC1,-0.6% (inactive),7.3

Structure (SMILES),inhibition,inhibition [1] [%]
Cc1nc2ccc(S(=O)(=O)NC(C(=O)N3CCCCCC3)C(C)C)cc2s1 (stereo not drawn),0.8% (inactive),-1
COc1ccc(CC(=O)Nc2ccc(-c3nnc(-c4ccc(C)cc4)o3)cc2)cc1,7.6% (inactive),35.1
Nc1scc(-c2ccncc2)c1Cl,0.4% (inactive),15.1
CCOc1ccc(OCC)c(NC(=O)C2CCN(S(=O)(=O)c3c(C)noc3C)CC2)c1,-1.2% (inactive),-15.6
COc1ccc(C2CC(c3ccc(C)cc3)Nc3ncnn32)cc1 (stereo not drawn),-0.4% (inactive),12.6
CCOc1ccc(-c2cn(S(=O)(=O)c3cccc4nsnc34)nc2N)cc1,2.7% (inactive),26.8
Cc1cc(Cl)c(S(=O)(=O)Nc2ccc3c(c2)OCCO3)cc1OCC(N)=O,-0.7% (inactive),-17.3
COc1ccccc1C(=O)n1nc(-c2ccccc2)nc1N,-0.9% (inactive),-0.5
Clc1ccc(Cc2nn3c(-c4ccncc4)nnc3s2)cc1,0.3% (inactive),5.4
Cc1ccc(NC2=NC(c3ccccc3)n3c(nc(C)cc3=O)N2)cc1 (stereo not drawn),-2.1% (inactive),-6.2
NC(=O)C1(N2CCCCC2)CCN(C(=O)c2ccc(C#Cc3ccccc3)o2)CC1,14.7% (inactive),41.9
C=CCSc1nc2c(c(=O)[nH]1)C(C(C)C)C(C#N)=C(N)O2 (stereo not drawn),2.6% (inactive),27.2
COc1ccc(N2C(=O)c3cccc4cccc(c34)C2=O)nn1,-1.1% (inactive),-16.4
O=C(c1ccco1)N1CCN(C(=O)c2ccc(COc3ccc(F)cc3)o2)CC1,2.8% (inactive),8
Cc1ccccc1CN1CCN(C(=O)c2cccc(F)c2)CC1,-0.2% (inactive),-10.6
CCOCCCN1C(=O)CN(C2CCCCC2)C(=O)C1c1ccc(OCC)c(OC)c1 (stereo not drawn),0.8% (inactive),4.3
CS(=O)(=O)NCc1ccc(C(=O)NCc2ccccc2)cc1,-0.2% (inactive),-1.2
Cc1nn(-c2ccccc2)c2c1C(=O)NC(=O)C(C)(C)C2,4.5% (inactive),27.5
CC(c1ccco1)N(C(=O)c1ccc(S(=O)(=O)N2CCCCC2)cc1)c1ccccn1 (stereo not drawn),-0.6% (inactive),4.5
COc1ccc(OC)c(NC(=O)CCN2CCC(C)CC2)c1,-0.7% (inactive),-21.9
CCOC(=O)N1CCN(C(=O)c2ccc3nc4cc(Cl)ccc4c(=O)n3c2)CC1,0.6% (inactive),4.6

Structure (SMILES),inhibition,inhibition [1] [%]
CCOc1cc(/C=N/n2cnnc2)c(Br)cc1O,-1.6% (inactive),-8.8
CC1CCCCN1S(=O)(=O)c1ccc(C(=O)Nc2nnc(-c3cccs3)o2)cc1 (stereo not drawn),65.9% (active),62.3
O=C(O)Cc1ccc(-c2ccccc2)cc1,-0.8% (inactive),3.1
COC(=O)Nc1ccc(S(=O)(=O)N(C)CC(F)(F)C(F)F)cc1,-3.8% (inactive),-5.8
C=CCn1c2ccccc2c2nnc(SC(CC)C(=O)Nc3nc(C)c(C(=O)OCC)s3)nc21 (stereo not drawn),28.9% (inactive),48.3
Cc1onc(-c2ccccc2)c1C(=O)N1CCOCC1,0% (inactive),3.7
CS(=O)(=O)N(Cc1nc2sc3c(c2c(=O)[nH]1)CCCC3)C1CCCCC1,0.3% (inactive),-0.2
CCOC(=O)Cn1c(=O)oc2cc(S(=O)(=O)N(C)Cc3ccco3)ccc21,-6.4% (inactive),-10.2
CCCNC(=O)Nc1ccccc1C(=O)Nc1ccc(OC)cc1,1.7% (inactive),13.6
CCc1nnc(NC(=O)c2ccc(S(=O)(=O)NC3CCCCC3)cc2)s1,0.3% (inactive),4.5
O=C(CN1CCN(S(=O)(=O)c2ccc(F)cc2)CC1)Nc1ccccc1F,11.5% (inactive),16.5
Cc1ccccc1S(=O)(=O)Cc1ccc(C(=O)NCCN2CCCCC2C)o1 (stereo not drawn),1.5% (inactive),-6.9
Cc1cccc(N2CCN(Cc3c(C)n(C)n(-c4ccccc4)c3=O)CC2)c1C,-0.1% (inactive),-1.8
COc1ccc(C2/C(=C(/O)c3ccc(OC(C)C)cc3)C(=O)C(=O)N2CCCN2CCOCC2)cc1 (stereo not drawn),7.5% (inactive),17.8
COc1ccc(-c2c(C)nn3c(N4CCC(C(=O)N5CCCCC5)CC4)cc(C)nc23)cc1OC,-3.5% (inactive),-8.8
COc1ccc(S(=O)(=O)Nc2ccc(S(=O)(=O)N3CCCCC3)cc2)cc1OC,-3.8% (inactive),-10.7
CC1CCC(NS(=O)(=O)c2ccc3c(c2)n(C)c(=O)c(=O)n3C)CC1 (stereo not drawn),-0.4% (inactive),12.3
COc1cc2cc(CN(CCN3CCCC3)C(=O)Nc3ccccc3Cl)c(=O)[nH]c2cc1OC,-3.5% (inactive),-20.1
Cc1cc(Nc2cccc(C)c2C)n2ncnc2n1,0% (inactive),1.4
O=C(CCn1c(=O)[nH]c2ccccc2c1=O)NCCCN1CCN(c2cccc(Cl)c2)CC1,-4.8% (inactive),-25.8
Cc1ccc(C(c2sc3nc(C)nn3c2O)N2CCN(c3ccc(F)cc3)CC2)cc1 (stereo not drawn),1.8% (inactive),-4.2

Structure (SMILES),inhibition,inhibition [1] [%]
COC(=O)c1ccc(CN(c2ccccc2OC)S(=O)(=O)c2cccs2)o1,-0.8% (inactive),-15.8
COc1ccccc1-c1cc(C(=O)NCCCn2ccnc2)no1,0.6% (inactive),11.9
Cc1ccc(-c2nc(CS(=O)CC(=O)N3CCN(c4ncccn4)CC3)c(C)o2)cc1 (stereo not drawn),-2.1% (inactive),-1.4
Cn1c(COc2ccc(Cl)cc2)nc2ccccc2c1=O,-6.8% (inactive),-42.8
COc1cccc(C(CC(=O)NCCN2CCOCC2)NS(=O)(=O)c2ccc(C)cc2)c1OC (stereo not drawn),-5% (inactive),-11.5
CCN(CC)S(=O)(=O)c1ccc2[nH]cc(C(=O)NCCc3ccccc3)c(=O)c2c1,-0.1% (inactive),-2.7
Cc1nc2nc[nH]n2c(=O)c1NC(=O)c1cccc(OCC(C)C)c1,-5.4% (inactive),-8.1
Cc1ccc(C)c(N2CCN(C(=O)CCCCn3c(=O)[nH]c4ccccc4c3=O)CC2)c1,71.2% (active),71.1
COc1cccc(-c2nnc(NC(=O)c3ccc(S(=O)(=O)N(CC(C)C)CC(C)C)cc3)o2)c1,14.3% (inactive),15.6
CC(=O)C1C(c2cccc(Oc3ccccc3)c2)NC(=O)NC1(O)C(F)(F)F (stereo not drawn),18.4% (inactive),32
Cc1ccccc1NC(=O)Cc1nnc(SCC(=O)N2CCN(c3ccccc3)CC2)n1C,-0.1% (inactive),7.2
CCN(CC)CCNC(=O)Cn1cnc2sc(C)c(S(=O)(=O)N3CCOCC3)c2c1=O,-4.4% (inactive),-7.2
COc1cc2[nH]c(=S)n(Cc3ccc(C)o3)c(=O)c2cc1OC,2% (inactive),9.8
O=C(Nc1ccncc1)c1cc2ccccc2o1,0% (inactive),2.6
O=C(NCc1ccc2c(c1)OCO2)C1CCCN(S(=O)(=O)c2cccs2)C1 (stereo not drawn),16.2% (inactive),44.2
CC(C)(C)n1nc2c(c1NC(=O)c1ccc(S(=O)(=O)N3CCCC3)cc1)CS(=O)C2 (stereo not drawn),-6.3% (inactive),-9.9
CC1CCCN(C(C(=O)Nc2ccc(C(C)C)cc2)c2ccc3c(c2)OCO3)C1 (stereo not drawn),-2.3% (inactive),0.9
CN(C)/C=C1\C=C(c2ccccc2)OC1=O,0.4% (inactive),1.9
CCC(=O)c1ccc(OCC(O)CN2C(=O)NC(C)(C)C2=O)cc1 (stereo not drawn),-0.8% (inactive),-2.7
COc1cc(C(O)c2nc3ccccc3n2C)cc(OC)c1OC (stereo not drawn),-4% (inactive),-99.6
COc1ccc(N2CCN(CCNC(=O)CCN3C(=O)COc4ccccc43)CC2)cc1,-0.3% (inactive),5.4
